Assay results: PubChem BioAssay (NCATS)
Several values for one entry are separate records, joined by “and”; a condition that tells them apart may be missing. Equal entries are not always repeated. Inconclusive results are not listed. Activity calls are given as the source filed them. Calls come from the whole dose curve; as a rule, active = well fitted curve in the direction sought with a large enough effect; inconclusive = small, poorly fitted or top-dose-only effect, or another doubt; inactive = no such curve, though single readings can be large; an effect the other way counts as inactive or inconclusive.

system: not listed separately; experiment: Cell Viability - LYMP2-020 (AID 986); conditions: series mostly up to 92.2 µM; activity change, negative = viability loss: at the top concentration;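 note: cells exposed to compound for 24 h at 37 °C; nearly all actives have a fitted effect of over 55% in size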; note: potency is the fitted concentration of half-maximal effect;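 for activity change, negative = viability loss: plate controls were DMSO only for no effect and tetraoctylammonium bromide at 92 µM for full effect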
Summary of the method: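 Cells at 2500 per well receive a 24 hr compound exposure at 37 C. Viability is measured as ATP-dependent luciferase luminescence, with AC50 modeled from qHTS concentration-response curves.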

Row | SMILES | activity change, negative = viability loss | Potency
1 | NCC(O)c1ccc(O)cc1 (stereo unspecified) | -2.08% (inactive) | 
2 | CCCC(C)(COC(N)=O)COC(=O)NC(C)C (stereo unspecified) | -5.23% (inactive) | 
3 | N[C@@H](Cc1ccc(N(CCCl)CCCl)cc1)C(=O)O |  | 39.8 µM (active)
4 | CNCC(O)c1ccc(O)cc1 (stereo unspecified) | 3.93% (inactive) | 
5 | Oc1ccc(Cl)cc1Cc1ccccc1 | -7.82% (inactive) | 
6 | CC(COc1ccccc1)N(CCCl)Cc1ccccc1 (stereo unspecified) |  | 50.1 µM (active)
7 | Oc1ccccc1-c1ccccc1 | -1.57% (inactive) | 
8 | Oc1cccc2cccnc12 |  | 12.6 µM (active) and 10 µM (active)
9 | OCCOc1ccccc1 | -14.5% (inactive) | 
10 | c1ccc2c(c1)Nc1ccccc1S2 | -7.2% (inactive) | 
11 | CCOP(=S)(OCC)Oc1cc(C)nc(C(C)C)n1 | -12.1% (inactive) | 

system: not listed separately; experiment: Cell Viability - LYMP2-022 (AID 987); conditions: LYMP2-022 lymphoblastoid cell viability; series mostly up to 92.2 µM; viability change, negative = cytotoxic: at the top concentration; note: nearly all actives have a fitted effect of over 55% in size; note: potency is the fitted concentration of half-maximal effect;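 for viability change, negative = cytotoxic: 0% = DMSO alone and full effect = tetraoctylammonium bromide at 92 µM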
Summary of the method: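 In this qHTS cytotoxicity screen, compound titrations were incubated 24 hr at 37 C with human lymphoblastoid cells in complete medium. Luciferase-based ATP luminescence provided the viability signal.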

Row | SMILES | viability change, negative = cytotoxic | Potency
12 | NCC(O)c1ccc(O)cc1 (stereo unspecified) | -8.25% (inactive) | 
13 | CCCC(C)(COC(N)=O)COC(=O)NC(C)C (stereo unspecified) | -9.12% (inactive) | 
14 | N[C@@H](Cc1ccc(N(CCCl)CCCl)cc1)C(=O)O |  | 15.8 µM (active)
15 | CNCC(O)c1ccc(O)cc1 (stereo unspecified) | -1.16% (inactive) | 
16 | Oc1ccc(Cl)cc1Cc1ccccc1 | -0.572% (inactive) | 
17 | Oc1ccccc1-c1ccccc1 | -22.2% (inactive) | 
18 | Oc1cccc2cccnc12 |  | 10 µM (active) and 6.31 µM (active)
19 | OCCOc1ccccc1 | 0.606% (inactive) | 
20 | c1ccc2c(c1)Nc1ccccc1S2 | -5.61% (inactive) | 
21 | CCOP(=S)(OCC)Oc1cc(C)nc(C(C)C)n1 | -15.6% (inactive) | 

system: not listed separately; experiment: Cell Viability - LYMP2-024 (AID 988); conditions: LYMP2-024 lymphoblastoid cell viability; series mostly up to 92.2 µM; activity change, negative = cytotoxicity: at the top concentration; note: nearly all actives have a fitted effect of over 60% in size; note: potency is the fitted concentration of half-maximal effect;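 for activity change, negative = cytotoxicity: plate controls were DMSO only for no effect and 92 µM tetraoctylammonium bromide for full effect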
Summary of the method: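 Cells at 2500 per well received compound for 24 hr after a 5 hr settling period. Viability was scored by CellTiter-Glo luminescence, with AC50 from Hill fits.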

Row | SMILES | activity change, negative = cytotoxicity | Potency
22 | NCC(O)c1ccc(O)cc1 (stereo unspecified) | -14.8% (inactive) | 
23 | CCCC(C)(COC(N)=O)COC(=O)NC(C)C (stereo unspecified) | -8.62% (inactive) | 
24 | CC(=O)Oc1ccccc1C(=O)Nc1ncc([N+](=O)[O-])s1 |  | 39.8 µM (active)
25 | N[C@@H](Cc1ccc(N(CCCl)CCCl)cc1)C(=O)O |  | 20 µM (active)
26 | CNCC(O)c1ccc(O)cc1 (stereo unspecified) | -4.63% (inactive) | 
27 | Oc1ccc(Cl)cc1Cc1ccccc1 | -13.2% (inactive) | 
28 | Oc1ccccc1-c1ccccc1 | -21.4% (inactive) | 
29 | Oc1cccc2cccnc12 |  | 7.94 µM (active)
30 | OCCOc1ccccc1 | -2.04% (inactive) | 
31 | c1ccc2c(c1)Nc1ccccc1S2 | -2.6% (inactive) | 
32 | CCOP(=S)(OCC)Oc1cc(C)nc(C(C)C)n1 | -11.6% (inactive) | 

system: not listed separately; experiment: Cell Viability - LYMP2-026 (AID 989); conditions: LYMP2-026 lymphoblastoid cell viability, qHTS; series mostly up to 92.2 µM; activity change, negative = cytotoxic: at the top concentration;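 note: cells exposed to compound for 24 h at 37 °C; % is set by controls: 0 for no effect and ±100 for the full control effect; nearly all actives have a fitted effect of over 50% in size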
Summary of the method: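 Acute toxicity screen in complete culture medium, with 24 hr compound exposure at 37 C. Viability read as cellular ATP via luciferase reaction, with tetraoctylammonium bromide (6.4pM to 92 uM) as positive control.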

Row | SMILES | activity change, negative = cytotoxic
33 | NCC(O)c1ccc(O)cc1 (stereo unspecified) | 4.07% (inactive)
34 | CCCC(C)(COC(N)=O)COC(=O)NC(C)C (stereo unspecified) | -1.11% (inactive)
35 | CNCC(O)c1ccc(O)cc1 (stereo unspecified) | -0.319% (inactive)
36 | Oc1ccc(Cl)cc1Cc1ccccc1 | -1.53% (inactive)
37 | Oc1ccccc1-c1ccccc1 | 7.11% (inactive)
38 | OCCOc1ccccc1 | 0.865% (inactive)
39 | c1ccc2c(c1)Nc1ccccc1S2 | -1.45% (inactive)
40 | CCOP(=S)(OCC)Oc1cc(C)nc(C(C)C)n1 | -6.59% (inactive)

biological target: Alpha-galactosidase A (Homo sapiens) (UniProt P06280); experiment: Counterscreen for Glucocerebrosidase Inhibitors: qHTS Assay for Human alpha-Galactosidase at pH 4.5 (AID 992); conditions: purified enzyme, fluorogenic substrate; series mostly up to 76.9 µM; activity change, negative = inhibition: at the top concentration; note: 0% is about no effect
Sequence (P06280 whole entry, looked up): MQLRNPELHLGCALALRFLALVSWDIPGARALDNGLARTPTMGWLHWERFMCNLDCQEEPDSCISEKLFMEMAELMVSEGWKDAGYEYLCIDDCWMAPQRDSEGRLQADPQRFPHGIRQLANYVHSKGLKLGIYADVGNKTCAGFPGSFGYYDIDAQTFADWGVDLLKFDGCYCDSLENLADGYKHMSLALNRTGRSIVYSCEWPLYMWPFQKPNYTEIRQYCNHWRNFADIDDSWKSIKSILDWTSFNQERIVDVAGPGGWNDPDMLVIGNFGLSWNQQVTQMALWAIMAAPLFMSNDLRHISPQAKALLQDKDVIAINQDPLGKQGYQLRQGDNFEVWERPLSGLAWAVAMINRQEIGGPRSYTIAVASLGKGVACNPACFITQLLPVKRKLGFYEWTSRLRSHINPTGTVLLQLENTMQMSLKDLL
Summary of the method: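 Fluorogenic 1536-well qHTS at pH 4.5 (citrate, Tween-20): 2 nM enzyme, 80 uM 4-MU-alpha-galactoside, 20 min room temperature, NaOH/glycine stop. Titration 0.7 nM to 77 uM, data normalized to no-enzyme and full-activity controls, Hill-fitted AC50.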

Row | SMILES | activity change, negative = inhibition | outcome
41 | COc1ccccc1N1CCNCC1 | 2.71% (inactive) | 
42 | CCCC(C)(COC(N)=O)COC(=O)NC(C)C (stereo unspecified) | -1.32% (inactive) | 
43 | CCn1cc(C(=O)O)c(=O)c2ccc(C)nc21 | 1.31% (inactive) | 
44 | Clc1cccc(N2CCNCC2)c1 | -2.63% (inactive) | 
45 | Cc1ncc(CNC(=O)N(CCCl)N=O)c(N)n1 | -1.92% (inactive) | 
46 | O=c1[nH]c2ccccc2n1CCCN1CCC(n2c(=O)[nH]c3cc(Cl)ccc32)CC1 | -2.89% (inactive) | 
47 | CNCC(O)c1ccc(O)cc1 (stereo unspecified) | 1.15% (inactive) | 
48 | Cc1ccc(S(=O)(=O)N[C@@H](CCCCN)C(=O)CCl)cc1 | 0.925% (inactive) | 
49 | NCC1(CC(=O)O)CCCCC1 | -1.21% (inactive) | 
50 | N#CC(C#N)=Cc1ccc(O)c(O)c1 | -0.911% (inactive) | 
51 | Cc1cccc(C)c1NC1=NCCCS1 | 0.247% (inactive) | 
52 | CCCN1CCC[C@@H]2Cc3[nH]ncc3C[C@H]21 |  | inactive
53 | CN1C[C@H](CNC(=O)OCc2ccccc2)C[C@@H]2c3cccc4c3c(cn4C)C[C@H]21 | 0.365% (inactive) | 
54 | CCCN1CCC[C@@H]2Cc3nc(N)ncc3C[C@H]21 | -1.16% (inactive) | 
55 | CC(=O)[C@H]1CC[C@H]2[C@@H]3CC[C@H]4C[C@H](O)CC[C@]4(C)[C@H]3C(=O)C[C@]12C | 1.21% (inactive) | 
56 | c1ccc(C2CC2)c(OCC2=NCCN2)c1 | 2.15% (inactive) | 
57 | NCC(CC(=O)O)c1ccc(Cl)cc1 (stereo unspecified) | -1.28% (inactive) | 
58 | NN=C(N)N |  | inactive
59 | N[C@@H]1C[C@H]1c1ccccc1 | -0.387% (inactive) | 
60 | Fc1ccc(C(OCCN2CCN(CCCc3ccccc3)CC2)c2ccc(F)cc2)cc1 | -10.4% (inactive) | 

system: not listed separately; experiment: Cell Viability - LYMP1-002 - Assay at 24 hr (AID 993); conditions: LYMP1-002 lymphoblastoid cells viability; series mostly up to 92.2 µM; activity change, negative = cytotoxicity: at the top concentration; note: potency is the fitted concentration of half-maximal effect; for activity change, negative = cytotoxicity: % is set by controls: 0 for no effect and ±100 for the full control effect
Summary of the method: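 Viability was judged from intracellular ATP using a luciferase read-out, following a 24-hour compound incubation at 37 C of lymphoblastoid cells seeded at 2500 per well. Concentration-response data were fitted to the Hill equation for AC50.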

Row | SMILES | activity change, negative = cytotoxicity | Potency
61 | NCC(O)c1ccc(O)cc1 (stereo unspecified) | 1.49% (inactive) | 
62 | CCCC(C)(COC(N)=O)COC(=O)NC(C)C (stereo unspecified) | 3.5% (inactive) | 
63 | CC(=O)Oc1ccccc1C(=O)Nc1ncc([N+](=O)[O-])s1 |  | 39.8 µM (active)
64 | N[C@@H](Cc1ccc(N(CCCl)CCCl)cc1)C(=O)O | -0.214% (inactive) | 
65 | CNCC(O)c1ccc(O)cc1 (stereo unspecified) | 8.91% (inactive) | 
66 | Oc1ccc(Cl)cc1Cc1ccccc1 | 7.47% (inactive) | 
67 | Oc1ccccc1-c1ccccc1 | -0.384% (inactive) | 
68 | Oc1cccc2cccnc12 |  | 25.1 µM (active)
69 | OCCOc1ccccc1 | 1.54% (inactive) | 
70 | c1ccc2c(c1)Nc1ccccc1S2 | -3.96% (inactive) | 
71 | CCOP(=S)(OCC)Oc1cc(C)nc(C(C)C)n1 | -4.38% (inactive) | 

system: not listed separately; experiment: Cell Viability - LYMP1-002 - Assay at 40 hr (AID 994); conditions: LYMP1-002 lymphoblastoid cell viability; series mostly up to 92.2 µM; viability change, negative = cytotoxic: at the top concentration; note: nearly all actives have a fitted effect of over 60% in size; note: potency is the fitted concentration of half-maximal effect;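 for viability change, negative = cytotoxic: 0% = DMSO only and full inhibition = 92 µM tetraoctylammonium bromide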
Summary of the method: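 Concentration-dependent ATP loss after 40 hr treatment at 37 C defined toxicity; AC50 values were obtained by fitting the standard Hill equation.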

Row | SMILES | viability change, negative = cytotoxic | Potency
72 | NCC(O)c1ccc(O)cc1 (stereo unspecified) | -4.32% (inactive) | 
73 | CCCC(C)(COC(N)=O)COC(=O)NC(C)C (stereo unspecified) | -7.59% (inactive) | 
74 | CC(=O)Oc1ccccc1C(=O)Nc1ncc([N+](=O)[O-])s1 |  | 39.8 µM (active)
75 | N[C@@H](Cc1ccc(N(CCCl)CCCl)cc1)C(=O)O | -1.24% (inactive) | 
76 | CNCC(O)c1ccc(O)cc1 (stereo unspecified) | -0.795% (inactive) | 
77 | Oc1ccc(Cl)cc1Cc1ccccc1 | -2.05% (inactive) | 
78 | Oc1ccccc1-c1ccccc1 | -7.45% (inactive) | 
79 | OCCOc1ccccc1 | -5.5% (inactive) | 
80 | c1ccc2c(c1)Nc1ccccc1S2 | -6.24% (inactive) | 
81 | CCOP(=S)(OCC)Oc1cc(C)nc(C(C)C)n1 | -3.77% (inactive) | 
